Inhibition data for 23 compounds are collected here from PubChem BioAssay.

The inhibition is the relative decrease from the control value, in per cent.

Molecules are shown by their SMILES. Unmarked numbers belong to inactive results. Activity calls are given as the source filed them.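 Rule for the calls: active = inhibition at or above 50% relative to wild type and mutant plate controls; inactive = inhibition below 50%.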

The assay is described as follows: loss of swimming-algae plug formation – whole organism, Chlamydomonas reinhardtii, WT vs cilia-less mutant, absorbance, 96-well, primary screen (AID 463189).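 Note: 0% = wild type cc124 cells in DMSO and 100% = ciliumless bld1 mutant cells.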 Particulars: Chlamydomonas reinhardtii gravitaxis, OD600 absorbance, 2 days; at 10 µM; active compounds read high.
With `CC(C)C[C@H](NC(=O)C1OC1C(=O)O)C(=O)NCCCCN=C(N)N` (stereo partly drawn), the inhibition is -4.58%. With `CN1CCc2c(cc(O)c(O)c2Cl)C(c2cccc(Cl)c2)C1` (stereo not drawn), the inhibition is -5.57%.

Regarding `CCCCN1CCC(n2c(=O)[nH]c3ccccc32)CC1`, the inhibition was 4.67%. In the case of `OC[C@H]1O[C@@H](n2cnc3cncnc32)[C@H](O)[C@@H]1O`, the inhibition is 6.38%. With `CCCN(CCC)CCc1cccc2c1CC(=O)N2`, the inhibition was 4.03%.

On to `CCCCCCCCCCCCCCCC(=O)NCC(COP(=O)([O-])OCC[N+](C)(C)C)OCC` (stereo not drawn), for which the inhibition was -1.73%. With `C[C@H](NC(=O)/C(C#N)=C/c1ccc(O)c(O)c1)c1ccccc1`, the inhibition is -0.423%. With `Cc1c(C)c2c(c(C)c1O)CCC(C)(CN1CCN(c3cc(N4CCCC4)nc(N4CCCC4)n3)CC1)O2` (stereo not drawn), the inhibition is 6.96%. On to `C=CC[C@H](N)C(=O)O`, for which the inhibition is 4.13%. Take `CC(C)(C)NCC(O)COc1cccc2[nH]c(=O)[nH]c12` (stereo not drawn): the inhibition is 3.61%. For `CCn1c(=O)[nH]c2cc(Cl)c(Cl)cc21`, the inhibition is 1.13%. Turning to `CCCc1c(-c2ccc(O)cc2)nn(-c2ccc(O)cc2)c1-c1ccc(O)cc1`, the inhibition was 6.07%.

In the case of `C=CCN1CCc2c(cc(O)c(O)c2Br)[C@@H](c2ccccc2)C1`, the inhibition is 0.67%. As to `C[C@H]1c2cccc(O)c2C(O)=C2C(=O)[C@]3(O)C(O)=C(C(N)=O)C(=O)[C@@H](N(C)C)[C@@H]3[C@@H](O)[C@@H]21`, the inhibition was 64.7% (active). Regarding `CN(C)CC/C=C1\c2ccccc2COc2ccccc21`, the inhibition is 6.63%. Regarding `COc1cc(CC(=O)O)ccc1O`, the inhibition was -2.57%. The result for `CC(=O)NNC(=O)N1Cc2ccccc2Oc2ccc(Cl)cc21` reads 3.76%; that for `C#CC(N)CCC(=O)O` (stereo not drawn), -0.038%.

Regarding `CC(=O)NCCc1c[nH]c2ccc(O)cc12`, the inhibition is -4.58%. With `Oc1ccccc1O`, the inhibition was -5%. As for `O=C(O)C1CCCNC1` (stereo not drawn), the inhibition is -1.36%.

`Cc1nc(N=Nc2ccc(S(=O)(=O)O)cc2S(=O)(=O)O)c(COP(=O)(O)O)c(C=O)c1O`: the inhibition is 2.65%. On to `Nc1cc(=O)[nH]c(N)n1`, for which the inhibition was -17.2%.
